Data on 45 compounds can be found in PubChem BioAssay (NCATS).

The target in assay [1] is Aldehyde dehydrogenase, mitochondrial (Homo sapiens) (UniProt P05091). Nature of the assay: qHTS for Inhibitors of the Aldehyde Dehydrogenase Family (ALDH2) Primary screen (AID 2061308; also: nearly all actives have a fitted effect of over 55% in size). (In general: Quantitative high-throughput screening tests each substance at several concentrations.)
The target in assay [2] is Retinaldehyde dehydrogenase 3 (Homo sapiens) (UniProt P47895). Nature of the assay: qHTS for Inhibitors of the Aldehyde Dehydrogenase Family (ALDH1A3) Primary screen (AID 2061315).

Results filed as inconclusive are left out. Entries that show only a call come without a potency. Calls of active or inactive are those of the source. Calls follow the shape of the dose curve; as a rule, active = well fitted curve in the direction sought with a large enough effect; inconclusive = small, poorly fitted or top-dose-only effect, or another doubt; inactive = no such curve, though single readings can be large; an effect the other way counts as inactive or inconclusive.

With `Cc1ccc(NS(=O)(=O)c2cccc(C(=O)Nc3nc(-c4ccccc4)cs3)c2)cc1`, the Potency entry in assay [1] and in assay [2] was “inactive” in each case.
`CC(C)c1ccccc1-c1ncc(F)c(NCc2ccc(-c3cccnc3)s2)n1`: the Potency entry in assay [1] and in assay [2] was “inactive” each time.
Turning to `N#Cc1cccc(S(=O)(=O)Nc2cnccc2C(=O)Nc2nc(-c3ccccc3)cs2)c1`, the Potency result in assay [1] and in assay [2] was “inactive” each time.
As to `O=C(Nc1ccc([S+](=O)([O-])Nc2nccs2)cc1)c1ccn[nH]1`, the Potency entry in assay [1] and in assay [2] was “inactive” in each case.
Regarding `COC1CC(=O)C23C(=O)NC(CC(C)C)C2C(C)C(C)=CC3/C=C(\C)CCC1O` (stereo not given), the Potency result in assay [1] and in assay [2] was “inactive” throughout.
As for `COc1ccc(C2Nc3ccccc3C(=O)N2Cc2ccccn2)cc1COc1c(C)cccc1C` (stereo not given), the Potency entry in assay [1] and in assay [2] was “inactive” in each case.
As to `CNc1oc(-c2ccc3cnccc3c2)nc1C#N`, the Potency result in assay [1] and in assay [2] was “inactive” throughout.
Consider `Cc1ccc(NS(=O)(=O)c2ccc3c(c2)CCCC(=O)N3)cc1C`, for which the Potency result in assay [1] and in assay [2] was “inactive” in each case.
Take `Brc1sc2c(c1-c1nc3ccccc3s1)CCNC2`: the Potency entry in assay [1] and in assay [2] was “inactive” throughout.
On to `Cc1nc(NC2CCCCC2)c2nc(-c3ccccc3)n(C(C)CN(C)C)c2n1` (stereo not given), for which the Potency entry in assay [1] and in assay [2] was “inactive” throughout.
With `O=C(Nc1ccc(Cl)c(Cl)c1)Nc1nc(-c2ccncc2)cs1`, the Potency entry in assay [1] and in assay [2] was “inactive” in each case.
`Cc1ccc(NC(=O)c2cnn3c(-c4ccccc4)cc(C)nc23)cc1`: the Potency result in assay [1] and in assay [2] was “inactive” throughout.
`c1nc(NCCCN2CCCCC2)c2cc(-c3ccc4c(c3)OCO4)ccc2n1`: the Potency result in assay [1] and in assay [2] was “inactive” throughout.
In the case of `CC(=O)Nc1sc2c(c1-c1ccc3nsnc3c1)CCNC2`, the Potency entry in assay [1] and in assay [2] was “inactive” throughout.
As to `S=C(NCCCc1cnc[nH]1)NCCCN(Cc1ccc(Cl)c(Cl)c1)c1ccc(Br)cn1`, the Potency entry in assay [1] and in assay [2] was “inactive” in each case.
In the case of `COc1cc(NS(=O)(=O)c2ccc(C)cc2)cc(C(=O)Nc2nc(-c3ccccc3)cs2)c1`, the Potency result in assay [1] and in assay [2] was “inactive” throughout.
For `COc1ccc(C2=Nn3c(nnc3-c3ccccc3C(F)(F)F)SC2)cc1OC`, the Potency result in assay [1] and in assay [2] was “inactive” each time.
For the compound `O=c1c2ccc([N+](=O)[O-])cc2nc2sc(Nc3ccc4c(c3)CCC4)nn12`, the Potency result in assay [1] and in assay [2] was “inactive” throughout.
As to `CCOC(=O)C1CCN(C(=O)C(C)(C)NC(=O)Nc2ccc3c(c2)CCC3)CC1`, the Potency result in assay [1] and in assay [2] was “inactive” each time.
`COc1ccc(CN(Cc2ccccc2)C(=O)c2ccccc2)cc1COc1ccc(NC(C)=O)cc1`: the Potency result in assay [1] and in assay [2] was “inactive” in each case.
Regarding `COc1cc(O)c(C(CC(=O)N2CCC(C)CC2)c2ccc3c(c2)OCO3)c(OC)c1` (stereo not given), the Potency entry in assay [1] and in assay [2] was “inactive” in each case.
Turning to `c1cncc(CNc2ccnc(-c3ccc4c(c3)OCO4)n2)c1`, the Potency entry in assay [1] and in assay [2] was “inactive” each time.
`CC(C)c1ccccc1-c1ncc(F)c(NCC2CCN(c3cnccn3)C2)n1` (stereo not given): the Potency result in assay [1] and in assay [2] was “inactive” in each case.
For the compound `O=C(c1ccc2c(c1)ncn2-c1ccc(C(F)(F)F)cc1)N1CCCCC1`, the Potency entry in assay [1] and in assay [2] was “inactive” each time.
Regarding `Clc1cccc(-c2ccc3ncnc(NCc4cccnc4)c3c2)c1`, the Potency result in assay [1] and in assay [2] was “inactive” each time.
In the case of `Cc1ccc(S(=O)(=O)Nc2ccc(F)cc2C(=O)Nc2nc(-c3ccccc3)cs2)cc1`, the Potency result in assay [1] and in assay [2] was “inactive” in each case.
On to `CCN(CC)CCCC(C)n1c(-c2ccccc2)nc2c(N(CCOC)CCOC)nc(C)nc21` (stereo not given), for which the Potency entry in assay [1] and in assay [2] was “inactive” each time.
Turning to `N#CN1CCC(NC(=O)c2cccc(C(F)(F)F)c2)CC1`, the Potency result in assay [1] and in assay [2] was “inactive” throughout.
As for `CCCn1c(C)nc2c(NC3CCCCC3)nc(C)nc21`, the Potency result in assay [1] and in assay [2] was “inactive” each time.
With `CNc1nc(-c2cccc3ccccc23)ccc1C#N`, the Potency result in assay [1] and in assay [2] was “inactive” throughout.
Regarding `O=S(=O)(c1cccc(O)c1)N1CCN(S(=O)(=O)c2c(F)cccc2F)CC1`, the Potency entry in assay [1] and in assay [2] was “inactive” throughout.
Consider `O=C(Nc1nnc(-c2ccncc2)s1)Nc1ccc(Cl)cc1Cl`, for which the Potency entry in assay [1] and in assay [2] was “inactive” in each case.
For the compound `O=C(O)c1ccncc1Nc1nn(CCN2CCC(F)(F)CC2)c2ccc(F)cc12`, the Potency entry in assay [1] and in assay [2] was “inactive” throughout.
For the compound `COc1ccc(-c2nc3ccccc3c(=O)n2Cc2ccco2)cc1COc1c(C)cccc1C`, the Potency entry in assay [1] and in assay [2] was “inactive” in each case.
Take `COc1cccc(-c2ccc3ncnc(NCc4cccnc4)c3c2)c1`: the Potency result in assay [1] and in assay [2] was “inactive” throughout.
For the compound `NC(=O)c1c(-c2ccccc2)no[n+]1[O-]`, the Potency entry in assay [1] and in assay [2] was “inactive” each time.
Regarding `CCn1cnc2c(NCCc3cccnc3)nc(C#N)nc21`, the Potency result in assay [1] and in assay [2] was “inactive” each time.
On to `O=C(Cn1cc(CNCc2ccccc2)nn1)Nc1cc(C(F)(F)F)ccc1Cl`, for which the Potency entry in assay [1] and in assay [2] was “inactive” throughout.
For the compound `CCOc1ccc(CCNC(=O)c2cc3sccc3n2Cc2ccccc2)cc1OCC`, the Potency entry in assay [1] and in assay [2] was “inactive” throughout.
For the compound `CN1CCN(Nc2nn3c(=O)c4ccccc4nc3s2)CC1`, the Potency result in assay [1] and in assay [2] was “inactive” each time.
In the case of `Cc1ccc(S(=O)(=O)Nc2ccccc2CNc2nc(-c3ccccc3)cs2)cc1`, the Potency result in assay [1] and in assay [2] was “inactive” in each case.
As to `Cc1cc(C)nc(NC(=S)N2CCN(c3ccc(S(C)(=O)=O)cc3F)CC2)c1`, the Potency result in assay [1] and in assay [2] was “inactive” each time.
`COC(=O)c1ccc(O)c2ncc(-c3ccc(C(=O)N4CCN(C)CC4)cc3)cc12`: the Potency result in assay [1] and in assay [2] was “inactive” in each case.
For the compound `O=C(Nc1nc(-c2ccccc2)cs1)c1ccccc1[N+](=O)[O-]`, the Potency entry in assay [1] and in assay [2] was “inactive” throughout.
Regarding `O=C(Nc1ccc(Cl)c([N+](=O)[O-])c1)Nc1cccc(-c2ccncc2)n1`, the Potency result in assay [1] and in assay [2] was “inactive” throughout.
